# Results taken from PubChem BioAssay (NCATS).
# Results filed as inconclusive are left out. Entries that show only a call come without a potency. Activity calls are given as the source filed them. Unless noted, the call rests on the fitted dose curve; in most records, active means well fitted curve in the direction sought with a large enough effect; inconclusive means small, poorly fitted or top-dose-only effect, or another doubt; inactive means no such curve, though single readings can be large; an effect the other way counts as inactive or inconclusive.
# Legend:
# [1] = qHTS Assay for Lipid Storage Modulators (AID 1519; calls by dose curve); conditions: Drosophila S3 cells, BODIPY lipid droplet/cell ratio, laser cytometry, cells loaded with oleic acid; for activity change, negative = inhibition: at 57.5 µM (top of the series)
# In short: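 Cells seeded at 5,000 per well were treated with compounds over a concentration series and loaded with oleic acid (400 uM, as added). Lipid droplet fluorescence (488 nm excitation, 500-530 nm channel) was read by laser-scanning cytometry and normalized to 20 uM Triacsin C.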
# [2] = OV-SAHO Cancer Cell Toxicity qHTS against the NCATS CANVASS Library (AID 1347348); further: nearly all actives have a fitted effect of over 55% in size; further: potency means the concentration at half of the fitted maximal effect
# In short: (§1)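 Bortezomib titration and single-dose wells served as plate controls. Test compounds, 11 points, acted on 1000 cells/well for 72 h at 37 degrees C; CellTiter-Glo luminescence quantified remaining viable cells.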
# [3] = COV-362 Cancer Cell Toxicity qHTS against the NCATS CANVASS Library (AID 1347352)
# In short: (§2)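 Cells at 1000/well were given compound 4 h after plating in an 11-point series. Viability was read by CellTiter-Glo luminescence after 72 h at 37 degrees C.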
# [4] = HEK293 12hr Apoptosis Induction qHTS against the NCATS CANVASS Library (AID 1347361)
# In short: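 Luminescent caspase-3/7 signal, proportional to enzyme activity, was recorded from HEK293 cultures in DMEM + 10% FBS treated for 12 hours with titrated natural products (11 points). Doxorubicin (0.1nM - 4uM) served as control.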
# [5] = G06 Cancer Cell Toxicity qHTS against the NCATS CANVASS Library (AID 1347368); further: nearly all actives have a fitted effect of over 60% in size; further: potency means the concentration at half of the fitted maximal effect
# In short: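 G06 dog glioma cells, 500 per well, exposed 72 hr at 37C, 5% CO2 to compounds in an 11-point series. Cytotoxicity read as ATP content by CellTiterGlo luminescence.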
# [6] = Vero-766 cells viability qHTS against the NCATS CANVASS Library: Counterscreen for Zika virus inhibition assay (AID 1347394); further: nearly all actives have a fitted effect of over 60% in size; further: potency means the concentration at half of the fitted maximal effect
# In short: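 Counterscreen for toxicity: Vero 766 cells exposed 72 h to an 11-point compound series, viability by CellTiter-Glo.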
# [7] = Viability qHTS for inhibitors of the SERCaMP assay screened against the NCATS CANVASS Library (AID 1347400); further: nearly all actives have a fitted effect of over 70% in size; further: potency means the concentration at half of the fitted maximal effect
# In short: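 SH-SY5Y-GLuc SERCaMP MJH297-derived cells, 1000/well, plated 4 h, then exposed to compounds in an 11-point qHTS series for 48 h at 37C. Viability read as CellTiter-Glo luminescence.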
# [8] = SDT Cancer Cell Toxicity qHTS against the NCATS CANVASS Library (AID 1347365); further: potency means the concentration at half of the fitted maximal effect; nearly all actives have a fitted effect of over 60% in size
# In short: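 SDT dog glioma cells (500/well) exposed to an 11-point compound series for 72 hr at 37C, 5% CO2. Cytotoxicity read as ATP content by CellTiterGlo luminescence; bortezomib titration as control.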
# [9] = KB-3-1 Cancer Cell Toxicity qHTS against the NCATS CANVASS Library (AID 1347366); further: potency means the concentration at half of the fitted maximal effect; nearly all actives have a fitted effect of over 75% in size
# In short: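 Cytotoxicity toward KB-3-1 cells (500/well, DMEM + 10% FBS) was scored by CellTiter-Glo luminescence following 72 hr exposure at 37C, with bortezomib titrated as control.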
# [10] = biological target: Nuclear receptor subfamily 1 group I member 3 (Homo sapiens) (UniProt Q14994); assay: qHTS for Constitutive Androstane Receptor (CAR) Antagonist screened against the NCATS CANVASS Library (AID 1347372); further: potency means the concentration at half of the fitted maximal effect;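 on activity change, negative = inhibition: cells stimulated with 50 nM CITCO agonist so inhibition reflects antagonism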
# In short: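 HepG2 cells stably carrying hCAR and a CYP2B6-2.2kb luciferase reporter were exposed to compounds plus 50 nM CITCO for 24hr at 37C. CAR activity was read by ONE-Glo luminescence, with viability measured first by CellTiter-Fluor.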
# [11] = qHTS for Antimalaria activity screened against the NCATS CANVASS Library (AID 1347380); further: nearly all actives have a fitted effect of over 40% in size; further: potency means the concentration at half of the fitted maximal effect;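 on activity change, negative = inhibition: Plasmodium falciparum strain Dd2 asexual parasites grown in red blood cells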
# In short: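 Red blood cells infected with P. falciparum Dd2 (2.5% hematocrit final, 0.3% parasitemia) were exposed to compounds in an 11-point qHTS series for 72 hr at 37C under 5% O2 and 5% CO2. Lysis buffer with SYBR Green was then added for 18 hr, and fluorescence was read at 485/535 nm.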
# [12] = Secretion counterscreen for inhibitors of the SERCaMP assay screened against the NCATS CANVASS Library (AID 1347390);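 further: light from luciferase secreted into medium read as a measure of general secretion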
# In short: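 Natural products are titrated in an 11-point series up to 77 uM onto SH-SY5Y-GLuc STOP cells for 20 h. Secreted reporter activity is measured as coelenterazine-driven luminescence, with Brefeldin A on each plate.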
# [13] = HPAF-II Cancer Cell Toxicity qHTS against the NCATS CANVASS Library (AID 1347346); further: nearly all actives have a fitted effect of over 55% in size; further: potency means the concentration at half of the fitted maximal effect
# In short: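 HPAF-II cells at 1000 cells/well were treated with an 11-point concentration series for 72 hours at 37 degrees C. Viability read by CellTiter-Glo luminescence.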
# [14] = Panc-1005 Cancer Cell Toxicity qHTS against the NCATS CANVASS Library (AID 1347349); further: nearly all actives have a fitted effect of over 60% in size; further: potency means the concentration at half of the fitted maximal effect
# In short: as §1
# [15] = U-118MG Cancer Cell Toxicity qHTS against the NCATS CANVASS Library (AID 1347351)
# In short: as §1
# [16] = UWB1.289-WTBRCA1 Cancer Cell Toxicity qHTS against the NCATS CANVASS Library (AID 1347354)
# In short: as §2
# [17] = NCATS anti-infectives library activity on the primary C. elegans qHTS viability assay (AID 1745855; calls by dose curve; further: potency means the concentration at half of the fitted maximal effect)
# In short: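 Viability read-out is GFP fluorescence of PE254-GFP-FLuc C. elegans, measured by laser cytometry (488 nm) at day 0, 3 and 7. Ten L1 worms per well were incubated 7 days at 21 °C with compounds and bacterial capsules in S medium.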
# [18] = biological target: Calcium and integrin-binding protein 1 (Homo sapiens) (UniProt Q99828); assay: Primary qHTS for Identification of Calcium Integrin Binding Protein 1 (CIB1) Competitor (AID 1508620);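 further: GST tagged CIB1 binding a fluorescein labelled alphaIIb integrin peptide tracer; top concentration of the series differs between compounds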
# In short: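 Fluorescence polarization competition: CIB1-GST (1 uM final) preincubated with compound 15 min at room temperature, then FITC-labeled alphaIIb peptide (100 nM final) added for another 15 min. Polarization read at Ex 480/Em 540.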
# [19] = biological target: Cytochrome P450 2C9 (Homo sapiens) (UniProt P11712); assay: Cytochrome P450 family 2 subfamily C member 9 (CYP2C9) small molecule antagonists: luciferase biochemical (cell-free) qHTS assay (AID 1645842; active means well fitted curve in the direction sought with a large enough effect in the repeat runs; an effect the other way counts as inactive or inconclusive; further: nearly all actives have a fitted effect of over 55% in size; further: potency means the concentration at half of the fitted maximal effect)
# In short: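 Luminescence, after 20 min with luciferin detection reagent, reflected CYP2C9 turnover during a 1 h NADPH-driven reaction at 37C. Enzyme-substrate mix contained 0.4% bovine serum albumin and was preincubated with compound 10 min at room temperature.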
# [20] = measured here: cell count channel max response
# [21] = measured here: lipid channel max response
# Sequence of Cytochrome P450 2C9 (Homo sapiens) (P11712 whole entry, looked up): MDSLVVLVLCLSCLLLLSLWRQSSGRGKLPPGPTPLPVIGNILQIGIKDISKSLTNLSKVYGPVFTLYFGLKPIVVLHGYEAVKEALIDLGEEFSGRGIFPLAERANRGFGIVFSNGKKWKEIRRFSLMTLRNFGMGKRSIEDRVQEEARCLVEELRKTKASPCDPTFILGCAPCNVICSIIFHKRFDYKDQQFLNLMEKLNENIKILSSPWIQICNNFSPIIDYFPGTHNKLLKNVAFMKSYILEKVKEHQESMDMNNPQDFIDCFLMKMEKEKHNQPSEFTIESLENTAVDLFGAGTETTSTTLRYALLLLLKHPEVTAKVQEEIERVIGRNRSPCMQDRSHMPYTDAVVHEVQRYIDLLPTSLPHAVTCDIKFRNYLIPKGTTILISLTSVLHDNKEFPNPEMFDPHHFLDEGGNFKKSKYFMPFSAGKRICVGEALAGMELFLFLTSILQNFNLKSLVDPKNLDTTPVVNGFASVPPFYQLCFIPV
# Sequence of Calcium and integrin-binding protein 1 (Homo sapiens) (Q99828 whole entry, looked up): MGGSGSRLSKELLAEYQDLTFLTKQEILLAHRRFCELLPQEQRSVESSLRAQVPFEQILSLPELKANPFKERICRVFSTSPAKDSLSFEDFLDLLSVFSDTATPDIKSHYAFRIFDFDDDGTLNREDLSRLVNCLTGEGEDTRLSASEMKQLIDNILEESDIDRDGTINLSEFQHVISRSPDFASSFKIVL
# Sequence of Nuclear receptor subfamily 1 group I member 3 (Homo sapiens) (Q14994 whole entry, looked up): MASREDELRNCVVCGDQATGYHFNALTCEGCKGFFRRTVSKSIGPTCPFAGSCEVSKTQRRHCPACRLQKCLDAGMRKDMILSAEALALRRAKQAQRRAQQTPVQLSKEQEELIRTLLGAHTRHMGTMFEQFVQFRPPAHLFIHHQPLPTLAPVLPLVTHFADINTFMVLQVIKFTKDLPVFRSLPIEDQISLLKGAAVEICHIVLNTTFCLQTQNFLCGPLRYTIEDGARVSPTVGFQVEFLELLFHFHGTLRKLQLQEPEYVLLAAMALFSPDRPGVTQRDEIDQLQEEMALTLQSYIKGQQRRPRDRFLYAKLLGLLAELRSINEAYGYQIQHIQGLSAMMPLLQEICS
structure (smiles),measurement,setting,value
C=C[C@@](C)(O)CC[C@@H]1[C@@]2(C)CCCC(C)(C)[C@@H]2CC[C@@]1(C)O,"activity change, negative = inhibition",[1],-12.3% (inactive)
same,max response,[1]; [20],-15%
same,max response,[1]; [21],-21.7%
same,Potency,[2],inactive
same,Potency,[3],inactive
same,outcome,[4],inactive
same,Potency,[5],inactive
same,Potency,[6],inactive
same,Potency,[7],inactive
COc1cc(C2C3=C(Cc4cc5c(cc42)OCO5)C(=O)OC3)cc(OC)c1OC (stereo not given),outcome,[4],inactive
same,Potency,[8],0.118 µM (active)
same,Potency,[9],0.105 µM (active)
same,Potency,[5],0.0935 µM (active)
same,Potency,[10],0.117 µM (active)
same,Potency,[11],9.41 µM (active)
same,Potency,[12],inactive
same,Potency,[6],0.186 µM (active)
same,Potency,[7],0.0604 µM (active)
C=C[C@]1(C)CC[C@@H]([C@H](C)C(=O)/C=C/C(C)(C)O)O1,Potency,[13],inactive
same,Potency,[14],inactive
same,Potency,[15],inactive
same,Potency,[3],inactive
same,Potency,[16],inactive
same,outcome,[4],inactive
same,Potency,[10],inactive
same,Potency,[11],inactive
same,Potency,[6],inactive
O=C1CCC(=O)N(O)CCCCCNC(=O)CCC(=O)N(O)CCCCCNC(=O)CCC(=O)N(O)CCCCCN1,Potency,[13],7.49 µM (active)
same,Potency,[2],11.8 µM (active)
same,Potency,[14],8.41 µM (active)
same,Potency,[16],inactive
same,outcome,[4],inactive
same,Potency,[8],4.18 µM (active)
same,Potency,[10],inactive
same,Potency,[11],4.72 µM (active)
same,Potency,[12],inactive
CCC[C@H](NC(=O)/C(C#N)=C/c1cccc(Br)n1)c1ccccc1,Potency,[17],4.09 µM (active)
C=C1CCC2[C@](C)(CO)C(O)CC[C@]2(C)C1C/C=C1/C(=O)OCC1O (stereo not given in full),"activity change, negative = inhibition",[1],2.99% (inactive)
same,max response,[1]; [20],11%
same,max response,[1]; [21],17.4%
O=C(O)c1ccc(O)c2ncccc12,Potency,[18],inactive
Cc1c(-c2cnccn2)ssc1=S,Potency,[17],inactive
C[C@@H]1CC(=O)Nc2cccc(-c3cnn(C(C)(C)C)c3)c2N1,Potency,[18],inactive
O=C(/C=C/c1cccnc1)NCCCCC1CCN(C(=O)c2ccccc2)CC1,Potency,[19],13.5 µM (active)
COc1ccc(-n2cnc3cc(C(=O)N4CCCCC4)ccc32)cc1,Potency,[18],inactive
Cc1c(CN2CCN(C(=O)[C@H](C)O)CC2)sc2c(N3CCOCC3)nc(-c3cnc(N)nc3)nc12,Potency,[19],inactive
CN(Cc1ccccc1)C(=O)c1ccc(S(=O)(=O)Nc2ccccc2)cc1,Potency,[18],inactive
Cn1cc(/C=C2\C(=O)Nc3cccnc32)c2ccccc21,Potency,[19],inactive
Clc1cccc(-c2ccc(-c3nnc(CCCc4ccc5cccnc5n4)o3)cc2)c1,Potency,[18],inactive
COc1ccnc2[nH]cc(C(=O)C(=O)N3CCN(C(=O)c4ccccc4)C[C@H]3C)c12,Potency,[17],inactive
NS(=O)(=O)c1ccc(Cc2c(-c3cccc(-c4ccccc4)c3)nn(-c3nc(C(=O)O)cs3)c2CC2CC2)cc1,Potency,[19],21.3 µM (active)
COC1=C(OC)C(=O)C(C/C=C(\C)CC/C=C(\C)CC/C=C(\C)CC/C=C(/C)CC/C=C(\C)CC/C=C(\C)CC/C=C(\C)CC/C=C(\C)CC/C=C(\C)CCC=C(C)C)=C(C)C1=O,"activity change, negative = inhibition",[1],8.3% (inactive)
same,max response,[1]; [20],17.1%
same,max response,[1]; [21],27.6%
Cc1ccc(-n2c(C)cc(-c3nnc4n3CCCCC4)c2C)cc1,Potency,[18],inactive
Cc1cccc(/C=N/Nc2cc(N3CCOCC3)nc(OCCc3ccccn3)n2)c1,Potency,[19],7.56 µM (active)
C[C@H]1CC2[C@@H]3CCC4=CC(=O)C=C[C@]4(C)[C@@]3(F)[C@@H](O)C[C@]2(C)[C@@]1(O)C(=O)CO (stereo not given in full),"activity change, negative = inhibition",[1],-0.272% (inactive)
same,max response,[1]; [20],-0.0442%
same,max response,[1]; [21],0.965%
O=C(CCCc1ccc2cccnc2n1)NCc1cc(-c2ccc(F)c(C(F)(F)F)c2)no1,Potency,[18],inactive
